According to PubChem BioAssay (NCI):
“And” between values parts separate entries of the source, which are not always exact repeats. Equal values may be shown once. Compounds without any hit were thinned out: in the full panel of roughly 83,000, 20% have a hit.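 Assay: single dose, 48 h. Readout: percent growth (0 = no net growth; negative = cell death). Active: <10.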 The source made the active and inactive calls.

What was measured:
Assay in all cases: NCI-60 one-dose screen, 48 h (100 = growth as untreated, 0 = no growth, -100 = all killed)
Details in all cases: 10 µM unless noted
SR leukemia = tested on: SR leukemia
RPMI-8226 leukemia = tested on: RPMI-8226 leukemia
OVCAR-8 ovarian = tested on: OVCAR-8 ovarian
OVCAR-5 ovarian = tested on: OVCAR-5 ovarian
OVCAR-4 ovarian = tested on: OVCAR-4 ovarian
SK-OV-3 ovarian = tested on: SK-OV-3 ovarian
IGROV1 ovarian = tested on: IGROV1 ovarian
OVCAR-3 ovarian = tested on: OVCAR-3 ovarian
HS 578T breast = tested on: HS 578T breast
NCI/ADR-RES ovarian = tested on: NCI/ADR-RES ovarian

Measured: growth

O=C(/C=C1\C(=O)N(Cc2ccccc2)c2ccccc21)c1cc2ccccc2oc1=O
inactive: SR leukemia 22.5% | RPMI-8226 leukemia 98.8% | OVCAR-8 ovarian 98% | OVCAR-5 ovarian 116% | OVCAR-4 ovarian 84.5% | SK-OV-3 ovarian 109% | IGROV1 ovarian 67.4% | OVCAR-3 ovarian 38.6% | HS 578T breast 89.3% | NCI/ADR-RES ovarian 91.3%

CS(=O)(=O)Nc1cccc(-n2c(COc3ccc(OC(F)(F)F)cc3)nc3ccccc32)c1
inactive: SR leukemia 68.3% and 83.2% | RPMI-8226 leukemia 76.7% and 98.1% | OVCAR-8 ovarian 93.1% and 110% | OVCAR-5 ovarian 124% | OVCAR-4 ovarian 84.9% and 104% | SK-OV-3 ovarian 76% and 95.4% | IGROV1 ovarian 56.4% and 111% | OVCAR-3 ovarian 107% and 112% | HS 578T breast 47.9% and 101% | NCI/ADR-RES ovarian 88.2% and 107%

Clc1ccc2c(NCCNC34CC5CC(CC(C5)C3)C4)ccnc2c1
active: SR leukemia -35.2% | RPMI-8226 leukemia 0.134% | OVCAR-8 ovarian -63.4% | OVCAR-5 ovarian -37.1% | OVCAR-4 ovarian -57.3% | SK-OV-3 ovarian -83.1% | IGROV1 ovarian -55.6% | OVCAR-3 ovarian -52.4% | HS 578T breast -45.4% | NCI/ADR-RES ovarian -71.3%

Nc1nnc(-c2cncc(Br)c2)c(-c2c[nH]c3ccc(Br)cc23)n1
inactive: SR leukemia 54.3% | RPMI-8226 leukemia 38.4% | OVCAR-8 ovarian 60% | OVCAR-5 ovarian 83% | OVCAR-4 ovarian 42.9% | SK-OV-3 ovarian 98.7% | IGROV1 ovarian 52.3% | OVCAR-3 ovarian 69.9% | HS 578T breast 55.3% | NCI/ADR-RES ovarian 23.9%

COc1cc(/C=C/C(=O)c2ccc(S(=O)(=O)NCCNc3nc(N(C)C)nc(N4CCOCC4)n3)cc2)cc(OC)c1OC
active: SR leukemia -28.2% | RPMI-8226 leukemia -14.5% | OVCAR-8 ovarian -49.5% | OVCAR-5 ovarian -33.1% | OVCAR-4 ovarian 8.16% | IGROV1 ovarian -55% | OVCAR-3 ovarian -42.2% | NCI/ADR-RES ovarian -39.1%
inactive: SK-OV-3 ovarian 60.3% | HS 578T breast 19.9%

COc1ccc2[nH]cc(-c3cc4nc(-c5cn(C)c6ncc(Br)cc56)cc(N)n4n3)c2c1
active: SR leukemia -16.1% | RPMI-8226 leukemia -6.2% | OVCAR-8 ovarian -55.2% | OVCAR-5 ovarian -83.6% | OVCAR-4 ovarian -36.5% | SK-OV-3 ovarian -42.6% | IGROV1 ovarian -77.3% | OVCAR-3 ovarian -67.3% | HS 578T breast -27.8% | NCI/ADR-RES ovarian -44.8%

Cc1ccc(C(=O)Nc2cc(-c3ccncc3)cc(C(F)(F)F)c2)cc1C#Cc1cnc2cccnn12
inactive: RPMI-8226 leukemia 20% | OVCAR-8 ovarian 50.4% | OVCAR-5 ovarian 53.5% | OVCAR-4 ovarian 63.5% | SK-OV-3 ovarian 127% | IGROV1 ovarian 54.4% | OVCAR-3 ovarian 95.6% | HS 578T breast 23% | NCI/ADR-RES ovarian 50.2%
active: SR leukemia -11.9%

N#Cc1c(NC(=O)N2CCOCC2)n(-c2ccc(OC(F)(F)F)cc2)c2cc(F)ccc12
inactive: SR leukemia 80% | RPMI-8226 leukemia 57.9% | OVCAR-8 ovarian 99.1% | OVCAR-5 ovarian 88.2% | OVCAR-4 ovarian 87% | SK-OV-3 ovarian 120% | IGROV1 ovarian 105% | OVCAR-3 ovarian 111% | HS 578T breast 102% | NCI/ADR-RES ovarian 80.5%

Cc1cc(C(NC(=O)CCCCCNc2cccc3c2C(=O)N(C2CCC(=O)CC2=O)C3=O)c2cccc(N(C)C)c2)c(O)c2ncccc12 (stereo not given)
inactive: SR leukemia 25.3% | RPMI-8226 leukemia 15.6% | OVCAR-5 ovarian 38.1% | OVCAR-4 ovarian 33.2% | OVCAR-3 ovarian 16.3% | HS 578T breast 19.6% | NCI/ADR-RES ovarian 50.6%
active: OVCAR-8 ovarian 2.18% | SK-OV-3 ovarian -2.15% | IGROV1 ovarian 1.63%

O=S(=O)(c1nc(-c2ccc(Br)cc2)oc1-c1ccc(Cl)cc1)N1CCCC(O)C1 (stereo not given)
inactive: SR leukemia 37.2% | RPMI-8226 leukemia 29.7% | OVCAR-8 ovarian 68.4% | OVCAR-5 ovarian 87.8% | OVCAR-4 ovarian 43% | SK-OV-3 ovarian 101% | IGROV1 ovarian 87.8% | OVCAR-3 ovarian 63.1% | HS 578T breast 82.1% | NCI/ADR-RES ovarian 31.3%

O=C1Nc2ccccc2/C1=C/C(=O)c1cc2ccccc2oc1=O
inactive: SR leukemia 56.8% | RPMI-8226 leukemia 95.9% | OVCAR-8 ovarian 109% | OVCAR-5 ovarian 112% | OVCAR-4 ovarian 104% | SK-OV-3 ovarian 91.9% | IGROV1 ovarian 98.3% | OVCAR-3 ovarian 55.9% | HS 578T breast 105% | NCI/ADR-RES ovarian 107%

COc1cccc(-c2ccc(/C=N/NC(=O)c3[nH]c4ccc(Br)cc4c3-c3ccccc3)s2)c1
active: SR leukemia 6.57% | RPMI-8226 leukemia -22.9% | OVCAR-8 ovarian 0.0466% | OVCAR-5 ovarian -5.23% | IGROV1 ovarian 8.09% | OVCAR-3 ovarian -40.5% | NCI/ADR-RES ovarian -50.1%
inactive: OVCAR-4 ovarian 31.7% | SK-OV-3 ovarian 22.1% | HS 578T breast 17.8%

C/C(=N/O)c1ccc(NC(=O)CSc2nnc(-c3ccc4nc(-c5ccc(Cl)cc5)[nH]c4c3)o2)cc1
active: OVCAR-8 ovarian 1.29%
inactive: SR leukemia 24% | RPMI-8226 leukemia 54.4% | OVCAR-5 ovarian 118% | OVCAR-4 ovarian 101% | SK-OV-3 ovarian 117% | IGROV1 ovarian 102% | OVCAR-3 ovarian 84.7% | HS 578T breast 12.7% | NCI/ADR-RES ovarian 101%
